# Data from PubChem BioAssay (NCATS).
# A number with no mark means an inactive call. Inconclusive results are not listed. Entries that show only a call come without a potency. Activity calls are given as the source filed them. Unless noted, calls come from the whole dose curve; as a rule, active = well fitted curve in the direction sought with a large enough effect; inconclusive = small, poorly fitted or top-dose-only effect, or another doubt; inactive = no such curve, though single readings can be large; an effect the other way counts as inactive or inconclusive.
# How the values were obtained:
# [1] = qHTS Assay for Identifying Gametocytocidal Compounds (AID 743244);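 note: actives lower the fluorescent signal which means gametocytes are killed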; details: P. falciparum 3D7 stage III-V gametocytes, alamarBlue, 72 h; max response: active compounds read low
# Method in brief: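 Compounds are pinned into medium, gametocytes (stage III–V, 3D7, 20,000 cells/well) added, and plates held 72 h at 37 °C in 5% CO2. AlamarBlue follows for 24 h before fluorescence reading.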
# [2] = P-glycoprotein substrates identified in KB-8-5-11 adenocarcinoma cell line, qHTS therapeutic library screen (AID 1346987); note: nearly all actives have a fitted effect of over 65% in size; note: potency is the fitted concentration of half-maximal effect
# Method in brief: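 KB-8-5-11: colchicine-selected sub-line of KB-3-1 over-expressing P-gp; assay medium lacked colchicine. 72 h drug exposure at 37 degree C, CellTiter-Glo.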
# KB-3-1 = experiment: Cytotoxic Profiling of Annotated Libraries Using Quantitative High-Throughput Screening (AID 1296008); details: Five cell lines viability, CellTiter-Glo ATP luminescence, 48-72 h; max response: active compounds read low; note: nearly all actives have a fitted effect of over 60% in size; note: potency is the fitted concentration of half-maximal effect
# Method in brief: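 Cytotoxicity was measured as CellTiter-Glo ATP luminescence, read after 10 min at room temperature. Compound treatment of the cells lasted 48 or 72 hr at 37 degrees Celsius in a qHTS format.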
# astro = experiment: Drug repurposing screens with cells derived from glioblastoma tumor samples (AID 1345199); details: viability, ATP luminescence, 48 h; series mostly up to 45.9 µM; note: nearly all actives have a fitted effect of over 40% in size; note: potency is the fitted concentration of half-maximal effect
# Method in brief: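 Four patient lines of CD133+ GBM neurospheres were screened at several concentrations; hits were retested in those lines plus three slower-growing GBM lines, using 48-hour treatment and ATP-based viability.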
# [3] = Cytotoxicity counterscreen for inhibitors of SARS-CoV-2 cell entry (AID 1645845; calls by dose curve; note: nearly all actives have a fitted effect of over 50% in size)
# Method in brief: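 48 h compound treatment (after 1 h preincubation), HEK293-ACE2 cells, 37 C/5% CO2; ATP luminescence endpoint; normalized to cell wells and media blanks.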
# [4] = target: Glutathione peroxidase 1 (Homo sapiens) (UniProt P07203); experiment: Primary qHTS Assay for Inhibitors of Recombinant Selenoprotein Glutathione Peroxidase 1 (GPX1) (AID 1845191); note: nearly all actives have a fitted effect of over 65% in size
# Method in brief: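 10 nM GPX1 + cpd, 30 min RT; start w/ 1 mM GSH, 0.5 mM cumene hydroperoxide, 0.5 mM NADPH, 100 nM GR, 0.01% BSA; buffer 50 mM Tris-HCl pH 7.5, 2 mM EDTA, 150 mM NaCl; Fl 340/450, 0 & 15 min.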
# [5] = target: Phospholipid hydroperoxide glutathione peroxidase GPX4 (Homo sapiens) (UniProt P36969); experiment: Primary qHTS Assay for Inhibitors of Recombinant Selenoprotein Glutathione Peroxidase 4 (GPX4) (AID 1845192); note: nearly all actives have a fitted effect of over 65% in size
# Method in brief: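 NADPH consumption, followed by fluorescence at 340/450 nm between 0 and 15 min, reports GPX4 activity via coupled glutathione reductase (100 nM). Enzyme 200 nM was pre-exposed to compound 30 min; 0.5 mM cumene hydroperoxide and 1 mM GSH served as substrates.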
# [6] = qHTS for Inhibitors of the Functional Ribonucleoprotein Complex (vRNP) of Lassa (LASV) Arenavirus: LASV Primary Screen - GLuc reporter signal (AID 1347082; calls by dose curve; tested in HEK293 reporter line; note: nearly all actives have a fitted effect of over 60% in size; note: potency is the fitted concentration of half-maximal effect)
# [7] = qHTS for Inhibitors of the Functional Ribonucleoprotein Complex (vRNP) of Lassa (LASV) Arenavirus: Viability assay - alamar blue signal for LASV Primary Screen (AID 1347083; calls by dose curve; tested in HEK293 reporter line; note: nearly all actives have a fitted effect of over 80% in size)
# [8] = qHTS for Inhibitors of the Functional Ribonucleoprotein Complex (vRNP) of Lymphocytic Choriomeningitis Arenaviruses (LCMV): Viability assay - alamar blue signal for LCMV Primary Screen (AID 1347085; calls by dose curve; tested in HEK293 reporter line; note: nearly all actives have a fitted effect of over 80% in size)
# [9] = target: Nucleoprotein (Lymphocytic choriomeningitis virus (strain Armstrong)) (UniProt P09992); experiment: qHTS for Inhibitors of the Functional Ribonucleoprotein Complex (vRNP) of Lymphocytic Choriomeningitis Arenaviruses (LCMV): LCMV Primary Screen - GLuc reporter signal (AID 1347086; calls by dose curve; note: nearly all actives have a fitted effect of over 70% in size)
# [10] = test system: Zika virus NS2B-NS3 protease (linked construct); experiment: Primary screen NINDS Rhodamine qHTS for Zika virus inhibitors (AID 1347160); note: nearly all actives have a fitted effect of over 55% in size
# Method in brief: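 Kinetic fluorescence (Ex 480 nm, Em 540 nm) over 15 min with 1.5 microM Rhodamine110 peptide and 25 nM linked protease.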
# [11] = target: Calcium and integrin-binding protein 1 (Homo sapiens) (UniProt Q99828); experiment: Primary qHTS for Identification of Calcium Integrin Binding Protein 1 (CIB1) Competitor (AID 1508620);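 note: GST tagged CIB1 binding a fluorescein labelled alphaIIb integrin peptide tracer; top concentration of the series differs between compounds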
# Method in brief: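 CIB1-GST (1 uM final) and compound incubated 15 min at room temperature before adding FITC-alphaIIb peptide tracer (100 nM final). Competition for binding read by fluorescence polarization (ex 480, em 540) after another 15 min at room temperature.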
# [12] = target: Luciferin 4-monooxygenase (Photinus pyralis) (UniProt P08659); experiment: Primary firefly luciferase (FLuc) qHTS assay for identification of artifact compounds. (AID 1845220); details: outcome: dose series up to 54.1 µM unless noted; note: nearly all actives have a fitted effect of over 60% in size
# Method in brief: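 Compounds sat 15 min at room temperature with 10 uM luciferin and 10 uM ATP (pH 7.6 Tris acetate). Firefly luciferase (10 nM final) was then added, and luminescence was read 5 min later. Data normalized to no-enzyme and DMSO controls were Hill-fitted.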
# [13] = test system: Nanoluciferase (engineered Oplophorus gracilirostris luciferase); experiment: Primary Nanoluciferase (NLuc) qHTS assay for identification of artifact compounds. (AID 1845222)
# Method in brief: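 Luminescence from secreted NLuc (filtered, 1:55-diluted S16 cell medium) read 5 min after Nano-Glo substrate; compounds preincubated 15 min, RT. Hill fits of inhibition normalized to DMSO and no-enzyme.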
# HeLa = experiment: Primary qHTS to identify gynecologic anti-cancer compounds using libraries of approved drugs and bioactive compounds (AID 1345084); details: Gynecologic cancer cell panel viability, ATPlite luminescence, 48 h; series mostly up to 57.5 µM; note: nearly all actives have a fitted effect of over 55% in size
# Method in brief: (§1)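 Luminescence from the ATPlite ATP-monitoring reagent indicates viable cell number; lower signal means cytotoxicity. Cells received compound 16 h after seeding and were exposed for 48 h across five concentrations.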
# JEG-3 = experiment: as above; details: Gynecologic cancer cell panel viability, ATPlite luminescence, 48 h; series mostly up to 57.5 µM
# Method in brief: as §1
# OV90 = experiment: as above; details: Gynecologic cancer cell panel viability, ATPlite luminescence, 48 h; series mostly up to 57.5 µM
# Method in brief: as §1
# CRL-7250 = normal cell line; experiment: qHTS assay to identify novel small-molecules to repurpose for Merkel cell carcinoma treatment (AID 1296009); details: MCC and control cell lines, CellTiter-Glo viability, 72 h; series mostly up to 92 µM; note: nearly all actives have a fitted effect of over 60% in size
# Method in brief: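 After compound transfer in DMSO, plates were kept 72 hr at 37 degree celsius. Luminescent ATP signal from CellTiter-Glo served as viability measure, normalized against DMSO and no-cell controls.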
# Sequence of Phospholipid hydroperoxide glutathione peroxidase GPX4 (Homo sapiens) (P36969 whole entry, looked up): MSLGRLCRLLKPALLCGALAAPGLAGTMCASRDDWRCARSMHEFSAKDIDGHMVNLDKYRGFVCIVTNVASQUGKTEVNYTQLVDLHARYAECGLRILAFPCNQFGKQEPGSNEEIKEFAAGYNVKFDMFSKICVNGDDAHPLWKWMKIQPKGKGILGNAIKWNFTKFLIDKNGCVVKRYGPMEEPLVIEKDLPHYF
# Sequence of Nucleoprotein (Lymphocytic choriomeningitis virus (strain Armstrong)) (P09992 whole entry, looked up): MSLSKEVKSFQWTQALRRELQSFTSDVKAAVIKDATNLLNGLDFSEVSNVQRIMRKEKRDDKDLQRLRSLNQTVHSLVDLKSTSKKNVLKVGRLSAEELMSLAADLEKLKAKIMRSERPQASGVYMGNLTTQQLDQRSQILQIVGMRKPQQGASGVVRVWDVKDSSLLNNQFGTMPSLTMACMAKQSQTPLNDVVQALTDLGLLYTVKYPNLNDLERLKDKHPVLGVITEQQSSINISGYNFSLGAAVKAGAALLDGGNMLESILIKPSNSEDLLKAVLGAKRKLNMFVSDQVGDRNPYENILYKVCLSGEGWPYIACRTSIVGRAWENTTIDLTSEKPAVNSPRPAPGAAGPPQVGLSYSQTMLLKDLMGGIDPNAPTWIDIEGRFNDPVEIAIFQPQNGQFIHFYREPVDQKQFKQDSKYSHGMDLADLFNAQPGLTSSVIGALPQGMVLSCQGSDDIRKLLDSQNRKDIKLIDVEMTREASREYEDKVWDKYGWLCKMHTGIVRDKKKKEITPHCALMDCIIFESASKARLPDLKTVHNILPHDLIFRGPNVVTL
# Sequence of Glutathione peroxidase 1 (Homo sapiens) (P07203 whole entry, looked up): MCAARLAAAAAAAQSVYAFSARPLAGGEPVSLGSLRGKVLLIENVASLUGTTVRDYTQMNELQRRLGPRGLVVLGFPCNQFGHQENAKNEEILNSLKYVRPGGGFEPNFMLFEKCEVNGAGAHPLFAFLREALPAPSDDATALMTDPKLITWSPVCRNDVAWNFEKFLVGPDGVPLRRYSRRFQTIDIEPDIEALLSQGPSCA
# Sequence of Calcium and integrin-binding protein 1 (Homo sapiens) (Q99828 whole entry, looked up): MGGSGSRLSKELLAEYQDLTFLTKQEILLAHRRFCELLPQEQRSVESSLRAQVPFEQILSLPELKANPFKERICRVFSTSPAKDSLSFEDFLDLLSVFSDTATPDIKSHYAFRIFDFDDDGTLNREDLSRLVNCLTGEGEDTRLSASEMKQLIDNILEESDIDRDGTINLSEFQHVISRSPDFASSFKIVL
compound,measurement,setting,value
COc1cc(C[C@H](C)N)c(OC)cc1C,max response,[1],-10.7%
same,Potency,[2],inactive
same,max response,KB-3-1,-5.3%
same,Potency,astro,inactive
C[C@]12CCC(=O)C[C@@H]1CC[C@@H]1[C@@H]2CC[C@@]2(C)[C@H]1CC[C@]2(C)O,max response,[1],-5.63%
same,max response,KB-3-1,-6.75%
same,Potency,astro,inactive
C[C@@H](N)C(=O)c1ccccc1,max response,[1],-12.7%
same,Potency,[2],inactive
same,max response,KB-3-1,2.24%
same,Potency,astro,inactive
O=C(O)CCCO,max response,[1],2.34%
same,Potency,[2],inactive
same,max response,KB-3-1,4.02%
same,Potency,astro,inactive
C[C@@H]1[C@H]2Cc3ccc(O)cc3[C@]1(C)CCN2C,max response,[1],-6.63%
same,Potency,[2],inactive
same,max response,KB-3-1,-14.3%
same,Potency,astro,inactive
OCCN(CCO)CCO,max response,[1],5.27%
same,Potency,[2],inactive
same,Potency,[3],inactive
same,Potency,[4],inactive
same,Potency,[5],inactive
same,max response,KB-3-1,0.954%
same,Potency,astro,inactive
Oc1ccc2c3c1O[C@H]1[C@@H](O)C=C[C@H]4[C@H](C2)NCC[C@@]341,max response,[1],8.16%
same,Potency,[2],inactive
same,max response,KB-3-1,-12.5%
same,Potency,astro,inactive
CC(C)C[C@H]1C(=O)N2CCC[C@H]2[C@]2(O)O[C@](NC(=O)[C@@H]3C[C@@H]4c5cccc6[nH]cc(c56)C[C@H]4N(C)C3)(C(C)C)C(=O)N12,Potency,[3],inactive
same,Potency,[4],inactive
same,max response,KB-3-1,-14.2%
C=CCC1([C@@H](C)CCC)C(=O)NC(=O)NC1=O,max response,[1],0.546%
same,Potency,[2],inactive
same,max response,KB-3-1,-4.55%
same,Potency,astro,inactive
CC(=O)[C@@]1(O)CC[C@H]2[C@@H]3CCC4=CC(=O)CC[C@]4(C)C3(F)[C@@H](O)C[C@@]21C (some centres undefined),max response,[1],7.59%
same,Potency,[2],inactive
same,Potency,[3],inactive
same,Potency,[4],inactive
same,Potency,[5],inactive
same,max response,KB-3-1,-10.8%
same,Potency,astro,inactive
Cc1nnc2n1-c1sc(Br)cc1C(c1ccccc1Cl)=NC2,max response,[1],6.14%
same,Potency,[3],inactive
same,Potency,[4],inactive
same,Potency,[5],inactive
same,max response,KB-3-1,-25.2%
CNC(C)CC1CCCCC1 (centres undefined),max response,[1],-3.52%
same,Potency,[2],inactive
same,Potency,[3],inactive
same,Potency,[4],inactive
same,Potency,[5],inactive
same,max response,KB-3-1,-19.8%
same,Potency,astro,inactive
CCN(CC)/[N+]([O-])=N/O,Potency,[2],inactive
same,max response,KB-3-1,-8.01%
same,Potency,astro,inactive
CN1CC[C@@]23CCCC[C@@H]2[C@@H]1Cc1ccc(O)cc13,max response,[1],4.44%
same,Potency,[2],inactive
same,max response,KB-3-1,-20.8%
same,Potency,astro,inactive
Cc1ccc2c(c1)[C@]13CCCC[C@@H]1[C@H](C2)N(C)CC3,max response,[1],-5.26%
same,Potency,[2],inactive
same,Potency,[3],inactive
same,Potency,[4],inactive
same,Potency,[5],inactive
same,max response,KB-3-1,-5.13%
same,Potency,astro,inactive
CCOc1cc(C=O)ccc1O,max response,[1],-3.19%
same,Potency,[2],inactive
same,max response,KB-3-1,-13%
same,Potency,astro,inactive
O=C1CN=C(c2ccccc2)c2cc(Cl)ccc2N1,max response,[1],38.4%
same,Potency,[2],inactive
same,max response,KB-3-1,-13.7%
same,Potency,astro,inactive
C[N+](C)(C)CC(=O)[O-],max response,[1],14.9%
same,Potency,[2],inactive
same,Potency,[6],inactive
same,Potency,[7],inactive
same,Potency,[8],inactive
same,Potency,[9],inactive
same,max response,KB-3-1,9.58%
same,Potency,astro,inactive
CCOP(=S)(OCC)SCSc1ccc(Cl)cc1,max response,[1],-1.21%
same,Potency,[2],inactive
same,max response,KB-3-1,-9.26%
same,Potency,astro,inactive
CCC(=O)O[C@](Cc1ccccc1)(c1ccccc1)[C@H](C)CN(C)C,max response,[1],0.382%
same,Potency,[2],20000 nM (active)
same,max response,KB-3-1,0.566%
same,Potency,astro,inactive
CN(C)CCO,max response,[1],29.8%
same,Potency,[2],inactive
same,max response,KB-3-1,-9.6%
same,Potency,astro,inactive
CC(=O)O[C@H]1C[C@H](O[C@H]2[C@@H](O)C[C@H](O[C@H]3[C@@H](O)C[C@H](OC4CC[C@@]5(C)C(CC[C@@H]6[C@@H]5CC[C@]5(C)[C@@H](C7=CC(=O)OC7)[C@@H](O)C[C@]65O)C4)O[C@@H]3C)O[C@@H]2C)O[C@H](C)[C@H]1O[C@@H]1O[C@H](CO)[C@@H](O)[C@H](O)[C@H]1O (some centres undefined),max response,[1],7.87%
same,Potency,[2],1300 nM (active)
same,Potency,[6],794 nM (active)
same,Potency,KB-3-1,1300 nM (active)
same,Potency,astro,708 nM (active)
CCCCNC(C)(C)[P+](=O)O,max response,[1],-17.6%
same,Potency,[2],inactive
same,max response,KB-3-1,5.36%
same,Potency,astro,inactive
COC(=O)[C@H]1[C@@H](OC(=O)c2ccccc2)C[C@@H]2CC[C@H]1N2C,max response,[1],-15.4%
same,Potency,[2],inactive
same,Potency,[6],inactive
same,Potency,[7],inactive
same,Potency,[8],inactive
same,Potency,[9],inactive
same,Potency,[3],inactive
same,Potency,[4],inactive
same,Potency,[5],inactive
same,max response,KB-3-1,1.68%
same,Potency,astro,inactive
CN1CCN=C(c2ccccc2)c2cc(Cl)ccc21,max response,[1],0.139%
same,Potency,[2],inactive
same,max response,KB-3-1,8.16%
same,Potency,astro,inactive
COc1ccc(OC)c(C[C@H](C)N)c1,max response,[1],-1.24%
same,Potency,[2],inactive
same,max response,KB-3-1,4.2%
same,Potency,astro,inactive
CN[C@]1(c2ccccc2Cl)CCCCC1=O,max response,[1],1.48%
same,Potency,[2],inactive
same,max response,KB-3-1,-15.2%
same,Potency,astro,inactive
CC1=CC(=O)[C@@H](O)[C@]2(C)C3[C@@H](O)[C@@H]4OC(=O)[C@@H]([C@H]4C)[C@]3(C)C(=O)[C@H](O)[C@@H]12 (some centres undefined),Potency,[10],inactive
same,Potency,[11],inactive
same,Potency,[4],inactive
same,Potency,[5],inactive
same,outcome,[12],inactive
same,Potency,[13],inactive
same,Potency,HeLa,inactive
same,Potency,JEG-3,inactive
same,Potency,OV90,inactive
CC(=O)N[C@@H]1[C@H](O[C@@H]2c3ccc(c(Cl)c3)Oc3cc4cc(c3O[C@H]3O[C@H](CO)[C@@H](O)[C@H](O)[C@H]3NC(=O)CCCCCCCC(C)C)Oc3ccc(cc3Cl)C[C@H]3NC(=O)[C@H](N)c5ccc(O)c(c5)Oc5cc(O)cc(c5)[C@H](NC3=O)C(=O)N[C@H]4C(=O)N[C@H]3C(=O)N[C@@H]2C(=O)N[C@@H](C(=O)O)c2cc(O)cc(O[C@H]4O[C@H](CO)[C@@H](O)[C@H](O)[C@H]4O)c2-c2cc3ccc2O)O[C@H](CO)[C@@H](O)[C@@H]1O,Potency,[6],inactive
same,Potency,[7],inactive
same,Potency,[8],inactive
same,Potency,[9],inactive
same,Potency,CRL-7250,inactive
